# Laboratory results published in paper PMC7826789 (International Journal of Molecular Sciences, 2021).
structure (smiles),measurement,setting,value
O=C(Nc1n[nH]c2cc(-c3ccsc3)ccc12)C1CC1 [SB-732932],Kinases covered,CDKL2,CDKL2
CCC(NN(C)C)=C1C(=O)Nc2ccc(C(C)=O)cc21 [BI00036838],Kinases covered,CDKL5,CDKL5
same,Kinases covered,DYRK1B,DYRK1B
same,Kinases covered,DYRK2,DYRK2
Cc1cc(NC(=O)c2cccc(NC(=O)/C=C/CN(C)C)c2)ccc1Nc1nccc(-c2cccnc2)n1 [JNK-IN-7],Kinases covered,CDKL5,CDKL5
same,Kinases covered,DRAK1,DRAK1
COc1cc(Nc2cnc(C#N)c(O[C@H](C)CN(C)C)n2)ncc1-c1cnn(C)c1 [CCT244747],Kinases covered,CHEK1,CHEK1
FC1=CC(C3=NC2=CC(OC)=C(OC)C=C2C(N[C@H]4[C@H]([C@](C)(O)C)CNC4)=N3)=C(O)C=C1.Cl.Cl [CCT241533],Kinases covered,CHEK2,CHEK2
CNc1nc(Nc2ccc(C(=O)N3CCOCC3)cc2OC)nc2[nH]cc(Cl)c12 [JH-II-127],Kinases covered,CHK2,CHK2
O=C(Nc1ccccc1)Nc1cccc(Oc2ccc3nccn3n2)c1 [TPKI-39],Kinases covered,CIT,CIT
same,Kinases covered,CSF1R,CSF1R
CC(C)C(=O)N[C@@H]1CCN(C(=O)Nc2nc3c(s2)-c2nc(-c4ccccc4Cl)ncc2CC3)C1 [BI00047804],Kinases covered,CLK3,CLK3
same,Kinases covered,CLK4,CLK4
CCCNC(=O)c1ccc(Nc2ncc(C(F)(F)F)c(Nc3ccccc3C(C)=O)n2)c(Br)c1 [BI00801818],Kinases covered,CLK4,CLK4
Cn1ccc2ncnc(Oc3ccc(NC(=O)Nc4ccccc4)cc3)c21 [TPKI-69],Kinases covered,CSF1R,CSF1R
Nc1nccc(-c2c(-c3ccc(F)cc3)ncn2C2CCN(Cc3ccccc3)CC2)n1 [SB-219980],Kinases covered,CSNK1A1,CSNK1A1
same,Kinases covered,CSNK1D,CSNK1D
same,Kinases covered,CSNK1E,CSNK1E
Fc1ccc(-c2nn3ccccc3c2-c2ccncc2)cc1 [GW434756X],Kinases covered,CSNK1A1,CSNK1A1
Cc1nccc(-c2c(-c3ccc(F)cc3)ncn2CCCN2CCOCC2)n1 [SB-282975],Kinases covered,CSNK1D,CSNK1D
C[C@@H]1CCN(C(=O)CC#N)C[C@@H]1N(C)c1ncnc2[nH]ccc12 [PFE-PKIS 25],Kinases covered,DCLK3,DCLK3
